Data from the supplement of paper PMC11001985.
Unmarked numbers belong to inactive results.

Compound: C#CCNC(=O)CCSSCCC(=O)NCCc1ccc(C=O)c(C=O)c1
Test: lysine labeling ratio R10:1 (500 µM / 50 µM probe), SILAC-ABPP in living cells; higher = lower intrinsic lysine reactivity toward the probe, active = 2 or less
Settings: HeLa; probe concentrations 500 vs 50 µM
Summary of the method: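 R, given per lysine, is the filtered median high-probe/low-probe MS1 peptide ratio, with the median then taken across forward and reverse replicates. Cells were living SILAC light and heavy HeLa cells in PBS at room temperature, labelled with 50 µM or 500 µM of an alkyne-tagged, disulfide-linked lysine probe. The ceiling applied is 20.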

Sequence of UniProt P08581 (P08581 whole entry): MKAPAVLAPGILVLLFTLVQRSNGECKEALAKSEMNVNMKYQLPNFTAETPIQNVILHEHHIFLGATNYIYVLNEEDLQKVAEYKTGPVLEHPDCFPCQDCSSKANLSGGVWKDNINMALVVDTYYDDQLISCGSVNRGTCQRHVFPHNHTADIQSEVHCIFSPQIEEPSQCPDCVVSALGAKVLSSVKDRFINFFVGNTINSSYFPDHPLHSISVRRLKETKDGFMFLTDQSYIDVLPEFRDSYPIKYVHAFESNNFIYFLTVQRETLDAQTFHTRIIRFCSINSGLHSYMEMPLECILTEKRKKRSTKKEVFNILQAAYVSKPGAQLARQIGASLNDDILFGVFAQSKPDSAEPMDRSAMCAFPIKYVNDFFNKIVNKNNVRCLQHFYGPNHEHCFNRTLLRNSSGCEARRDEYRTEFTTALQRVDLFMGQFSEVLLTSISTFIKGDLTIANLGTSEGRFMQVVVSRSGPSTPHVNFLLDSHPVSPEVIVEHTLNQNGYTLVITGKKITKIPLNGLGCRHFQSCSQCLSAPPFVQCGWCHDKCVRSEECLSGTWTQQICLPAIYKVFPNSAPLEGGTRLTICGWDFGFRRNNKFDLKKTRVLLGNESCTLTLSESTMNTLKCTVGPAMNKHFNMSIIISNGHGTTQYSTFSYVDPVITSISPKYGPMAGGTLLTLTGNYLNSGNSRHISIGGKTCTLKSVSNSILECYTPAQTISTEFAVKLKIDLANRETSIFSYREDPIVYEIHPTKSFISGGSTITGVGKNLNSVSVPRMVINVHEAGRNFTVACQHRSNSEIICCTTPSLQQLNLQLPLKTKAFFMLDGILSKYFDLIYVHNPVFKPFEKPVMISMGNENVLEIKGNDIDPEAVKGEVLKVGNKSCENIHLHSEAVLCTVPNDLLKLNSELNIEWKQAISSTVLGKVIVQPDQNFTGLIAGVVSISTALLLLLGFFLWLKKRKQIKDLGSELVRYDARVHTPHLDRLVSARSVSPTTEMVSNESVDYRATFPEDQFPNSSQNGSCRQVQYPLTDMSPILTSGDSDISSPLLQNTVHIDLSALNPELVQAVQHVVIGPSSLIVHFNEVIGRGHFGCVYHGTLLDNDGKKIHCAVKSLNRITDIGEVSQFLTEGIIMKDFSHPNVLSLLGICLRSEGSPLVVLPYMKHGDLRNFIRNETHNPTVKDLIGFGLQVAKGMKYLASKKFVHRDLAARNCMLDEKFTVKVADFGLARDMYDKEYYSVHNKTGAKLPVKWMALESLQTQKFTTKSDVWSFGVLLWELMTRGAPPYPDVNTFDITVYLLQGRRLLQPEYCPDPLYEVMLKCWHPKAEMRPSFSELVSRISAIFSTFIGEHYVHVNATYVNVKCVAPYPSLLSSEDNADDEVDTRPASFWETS
Sequence of UniProt P08069 (P08069 whole entry, looked up): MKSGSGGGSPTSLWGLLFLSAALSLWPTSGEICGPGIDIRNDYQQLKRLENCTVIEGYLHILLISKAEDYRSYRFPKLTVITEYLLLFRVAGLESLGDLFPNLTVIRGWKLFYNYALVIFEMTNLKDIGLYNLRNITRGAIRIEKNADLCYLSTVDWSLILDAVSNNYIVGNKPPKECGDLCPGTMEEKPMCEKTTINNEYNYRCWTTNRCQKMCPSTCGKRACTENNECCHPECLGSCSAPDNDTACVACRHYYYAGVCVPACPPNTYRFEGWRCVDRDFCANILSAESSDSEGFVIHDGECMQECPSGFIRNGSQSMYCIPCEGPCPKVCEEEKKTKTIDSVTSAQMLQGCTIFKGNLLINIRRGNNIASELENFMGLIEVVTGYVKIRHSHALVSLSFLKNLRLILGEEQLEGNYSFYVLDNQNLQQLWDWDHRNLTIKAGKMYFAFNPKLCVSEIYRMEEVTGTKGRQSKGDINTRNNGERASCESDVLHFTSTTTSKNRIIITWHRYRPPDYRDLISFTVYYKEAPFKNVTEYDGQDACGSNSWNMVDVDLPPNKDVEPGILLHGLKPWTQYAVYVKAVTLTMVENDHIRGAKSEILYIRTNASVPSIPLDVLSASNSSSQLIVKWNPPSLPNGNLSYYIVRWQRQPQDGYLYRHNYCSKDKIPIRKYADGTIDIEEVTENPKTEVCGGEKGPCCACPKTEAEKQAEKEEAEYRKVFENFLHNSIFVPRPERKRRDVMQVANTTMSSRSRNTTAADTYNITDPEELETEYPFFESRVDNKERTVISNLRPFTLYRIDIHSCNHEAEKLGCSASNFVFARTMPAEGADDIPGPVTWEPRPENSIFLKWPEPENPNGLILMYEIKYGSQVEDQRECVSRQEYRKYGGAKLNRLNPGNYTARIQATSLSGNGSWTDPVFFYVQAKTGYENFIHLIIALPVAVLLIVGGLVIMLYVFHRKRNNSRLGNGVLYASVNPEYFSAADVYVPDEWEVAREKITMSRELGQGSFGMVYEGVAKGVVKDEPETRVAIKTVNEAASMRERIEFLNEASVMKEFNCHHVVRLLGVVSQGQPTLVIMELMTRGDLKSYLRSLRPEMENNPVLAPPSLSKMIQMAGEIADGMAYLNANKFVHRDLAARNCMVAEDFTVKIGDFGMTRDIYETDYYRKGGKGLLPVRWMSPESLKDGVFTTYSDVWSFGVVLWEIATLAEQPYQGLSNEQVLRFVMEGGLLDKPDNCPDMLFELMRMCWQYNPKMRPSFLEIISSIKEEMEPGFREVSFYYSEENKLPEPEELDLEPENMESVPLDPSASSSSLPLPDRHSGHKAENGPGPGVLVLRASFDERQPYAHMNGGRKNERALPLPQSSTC
Sequence of UniProt O43854 (O43854 whole entry): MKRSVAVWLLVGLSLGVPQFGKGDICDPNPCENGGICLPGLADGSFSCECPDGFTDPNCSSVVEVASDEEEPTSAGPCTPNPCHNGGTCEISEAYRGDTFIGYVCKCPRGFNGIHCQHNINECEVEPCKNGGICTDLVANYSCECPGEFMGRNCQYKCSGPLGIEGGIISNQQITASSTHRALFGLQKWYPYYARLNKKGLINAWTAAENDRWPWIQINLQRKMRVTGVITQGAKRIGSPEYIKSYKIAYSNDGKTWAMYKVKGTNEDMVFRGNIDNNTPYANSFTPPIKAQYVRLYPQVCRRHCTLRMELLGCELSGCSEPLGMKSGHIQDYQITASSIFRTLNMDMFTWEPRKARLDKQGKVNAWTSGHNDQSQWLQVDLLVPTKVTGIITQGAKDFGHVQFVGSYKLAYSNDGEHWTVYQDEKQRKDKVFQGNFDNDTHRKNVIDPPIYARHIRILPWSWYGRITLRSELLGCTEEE
Sequence of UniProt P04075 (P04075 whole entry): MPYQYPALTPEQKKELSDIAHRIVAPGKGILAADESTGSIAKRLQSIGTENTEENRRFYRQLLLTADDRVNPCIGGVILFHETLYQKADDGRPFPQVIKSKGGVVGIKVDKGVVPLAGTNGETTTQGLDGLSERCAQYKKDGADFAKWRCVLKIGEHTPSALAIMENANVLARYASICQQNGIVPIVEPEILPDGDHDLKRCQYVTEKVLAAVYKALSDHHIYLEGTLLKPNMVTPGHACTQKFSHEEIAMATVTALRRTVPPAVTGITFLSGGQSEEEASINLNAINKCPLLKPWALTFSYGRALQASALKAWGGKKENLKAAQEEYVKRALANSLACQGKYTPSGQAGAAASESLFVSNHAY
Sequence of UniProt P16070 (P16070 whole entry): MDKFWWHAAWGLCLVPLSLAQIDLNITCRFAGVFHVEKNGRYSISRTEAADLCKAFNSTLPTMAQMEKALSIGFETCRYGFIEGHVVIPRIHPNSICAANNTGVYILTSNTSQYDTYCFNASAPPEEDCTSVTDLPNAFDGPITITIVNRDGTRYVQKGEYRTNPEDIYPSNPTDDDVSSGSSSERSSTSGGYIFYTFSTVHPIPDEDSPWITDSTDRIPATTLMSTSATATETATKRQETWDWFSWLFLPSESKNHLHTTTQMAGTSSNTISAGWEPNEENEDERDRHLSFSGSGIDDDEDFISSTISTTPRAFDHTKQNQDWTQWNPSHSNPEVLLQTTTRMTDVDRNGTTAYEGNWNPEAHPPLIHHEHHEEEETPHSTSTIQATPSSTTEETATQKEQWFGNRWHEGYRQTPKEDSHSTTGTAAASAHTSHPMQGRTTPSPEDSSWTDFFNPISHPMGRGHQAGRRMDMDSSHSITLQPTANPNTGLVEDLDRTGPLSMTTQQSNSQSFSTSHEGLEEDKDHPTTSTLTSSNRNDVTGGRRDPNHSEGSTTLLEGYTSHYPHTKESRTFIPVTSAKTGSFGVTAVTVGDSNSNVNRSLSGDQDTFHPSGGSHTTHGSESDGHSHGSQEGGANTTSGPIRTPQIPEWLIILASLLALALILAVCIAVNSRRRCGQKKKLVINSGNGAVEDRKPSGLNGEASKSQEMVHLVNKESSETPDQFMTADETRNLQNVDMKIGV
Sequence of UniProt Q16643 (Q16643 whole entry): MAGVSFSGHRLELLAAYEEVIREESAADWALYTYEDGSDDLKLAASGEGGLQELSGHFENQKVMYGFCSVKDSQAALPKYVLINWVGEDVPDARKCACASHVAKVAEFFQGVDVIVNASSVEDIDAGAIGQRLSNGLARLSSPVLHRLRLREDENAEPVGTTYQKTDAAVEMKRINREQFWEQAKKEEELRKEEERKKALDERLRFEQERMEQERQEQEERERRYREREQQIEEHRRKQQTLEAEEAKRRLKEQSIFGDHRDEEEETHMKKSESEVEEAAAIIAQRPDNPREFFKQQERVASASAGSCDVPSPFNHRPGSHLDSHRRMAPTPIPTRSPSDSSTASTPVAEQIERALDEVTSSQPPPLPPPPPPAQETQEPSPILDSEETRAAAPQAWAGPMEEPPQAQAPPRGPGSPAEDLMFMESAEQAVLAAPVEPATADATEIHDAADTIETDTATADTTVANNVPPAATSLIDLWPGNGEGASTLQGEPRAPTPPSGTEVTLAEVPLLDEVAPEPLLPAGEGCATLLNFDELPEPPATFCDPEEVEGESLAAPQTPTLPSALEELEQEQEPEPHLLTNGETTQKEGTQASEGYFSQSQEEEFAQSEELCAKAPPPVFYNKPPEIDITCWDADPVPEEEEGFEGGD

Target | lysine labeling ratio R10:1
VTN (lysine site: K194) (UniProt P04004) | 16.5
UniProt Q8WXI7 (lysine site: K12309) | 6.26
DNAJA1 (lysine site: K136) (UniProt P31689) | 1.69 (active)
FN1 (lysine site: K116) (UniProt P02751) | 5.35
UniProt P46781 (lysine site: K30) | 1.01 (active)
NUMA1 (lysine site: K284) (UniProt Q14980) | 2 (active)
FZD6 (lysine site: K149) (UniProt O60353) | 0.883 (active)
LAMA5 (lysine site: K2481) (UniProt O15230) | 1.15 (active)
EDIL3 (lysine site: K290) (UniProt O43854) | 2.39
DSG2 (lysine site: K254) (UniProt Q14126) | 8.19
PDIA3 (lysine site: K130) (UniProt P30101) | 3.07
CD44 (lysine site: K38) (UniProt P16070) | 5.01
IDH2 (lysine site: K384) (UniProt P48735) | 3.48
L1CAM (lysine site: K381) (UniProt P32004) | 14
CLTA (lysine site: K242) (UniProt P09496) | 5.68
UniProt Q15800 (lysine site: K284) | 1.82 (active)
MCAM (lysine site: K551) (UniProt P43121) | 5.15
ARL6IP5 (lysine site: K158) (UniProt O75915) | 2.7
DBN1 (lysine site: K248) (UniProt Q16643) | 0.855 (active)
ITGAV (lysine site: K165) (UniProt P06756) | 10.3
RPS19 (lysine site: K122) (UniProt P39019) | 4.72
EGFR (lysine site: K325) (UniProt P00533) | 5.84
TKT (lysine site: K144) (UniProt P29401) | 10.4
RPL3 (lysine site: K272) (UniProt P39023) | 2.04

Target | lysine labeling ratio R10:1
UniProt P22413 (lysine site: K465) | 1.52 (active)
PAICS (lysine site: K304) (UniProt P22234) | 4.39
ANPEP (lysine site: K379) (UniProt P15144) | 0.5 (active)
GANAB (lysine site: K191) (UniProt Q14697) | 4.19
MYH9 (lysine site: K1669) (UniProt P35579) | 5.57
UniProt P52803 (lysine site: K166) | 0.58 (active)
UniProt P62987 (lysine site: K93) | 5.44
PPL (lysine site: K1339) (UniProt O60437) | 1.34 (active)
LRP1 (lysine site: K646) (UniProt Q07954) | 1.92 (active)
ENO1 (lysine site: K406) (UniProt P06733) | 10
CCT8 (lysine site: K400) (UniProt P50990) | 4.01
FAT1 (lysine site: K369) (UniProt Q14517) | 1.01 (active)
TSPAN6 (lysine site: K146) (UniProt O43657) | 1.28 (active)
MET (lysine site: K600) (UniProt P08581) | 1.67 (active)
IGF1R (lysine site: K47) (UniProt P08069) | 3.62
UniProt Q14574 (lysine site: K180) | 1.97 (active)
UniProt Q16363 (lysine site: K682) | 1.54 (active)
ANXA2 (lysine site: K49) (UniProt P07355) | 3.95
UniProt Q9UKX5 (lysine site: K223) | 2.86
ALDOA (lysine site: K13) (UniProt P04075) | 8.82
UniProt P62888 (lysine site: K9) | 2.95
DDX5 (lysine site: K80) (UniProt P17844) | 3.64
RPL34 (lysine site: K62) (UniProt P49207) | 10.1
